Reference: PubChem BioAssay AID793 (The Scripps Research Institute Molecular Screening Center, 2007)
The whole screen tested about 140,000 compounds, of which about 1,400 (1%) were called active. The entries come from a sample that favours actives as a whole. Values without a mark were called inactive. Cut-off read from the data, not from the text of the source: active = inhibition above about 17%; inactive = the rest.

What follows are molecules tested against Neuropeptide Y receptor type 2 (Homo sapiens) (UniProt P49146) (assay: NPY-Y2 receptor antagonists, primary screen, cell-based (AID 793;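 note: 0% = vehicle with agonist challenge and 100% = reference antagonist with challenge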)). Conditions: NPY-Y2 expressing cells, antagonist mode; at 2.7 µM; active compounds read high.
Neuropeptide Y receptor type 2 (Homo sapiens), sequence (P49146 whole entry, looked up): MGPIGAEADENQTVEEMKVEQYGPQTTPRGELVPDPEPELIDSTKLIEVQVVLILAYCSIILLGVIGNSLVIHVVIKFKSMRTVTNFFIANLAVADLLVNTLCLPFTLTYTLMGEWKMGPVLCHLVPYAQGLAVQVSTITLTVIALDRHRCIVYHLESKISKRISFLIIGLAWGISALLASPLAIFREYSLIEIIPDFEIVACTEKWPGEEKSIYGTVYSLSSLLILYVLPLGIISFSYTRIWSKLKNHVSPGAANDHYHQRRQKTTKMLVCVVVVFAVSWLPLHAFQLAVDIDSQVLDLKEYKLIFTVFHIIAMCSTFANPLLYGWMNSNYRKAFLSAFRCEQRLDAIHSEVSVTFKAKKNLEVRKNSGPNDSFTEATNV
CCOC12CC(C)(C)CC(C)(CC3=C1C(=O)CC(C)(C)C3)C2 (configuration not stated) gave an inhibition of 3.39%. For O=C(Nc1cccc(S(=O)(=O)N2CCCCC2)c1)c1ccc2c(c1)OCO2, the inhibition was 3.64%. COc1cc(C(=O)Nc2oc(-c3ccccc3)c(-c3ccccc3)c2C#N)cc(OC)c1OC showed an inhibition of 0.05%. O=C1CC(c2ccccc2)CC(O)=C1C=NCCN1CCOCC1 (configuration not stated) was tested, and the inhibition was 0.58%. Molecule CCn1cc(CNC(=O)c2cc([N+](=O)[O-])c(C)c([N+](=O)[O-])c2)cn1 has an inhibition of 2.2%. Work on CN(C)c1ccc(/C=N/NC(=O)c2ccc(Cn3cc(Br)cn3)o2)cc1 yielded an inhibition of -0.65%. For COc1ccccc1Nc1ncnc2c1oc1ccccc12, the inhibition was 19.4% (active). CCOc1ccc(S(=O)(=O)NCCSc2ccccc2)cc1 was tested, and the inhibition was 20.6% (active). With COc1cccc(-c2ccc(C#N)c(SCC(=O)NCCc3ccc(Cl)cc3)n2)c1 the inhibition was 18.3% (active). COc1ccc(NS(=O)(=O)c2ccc(NC(=S)NC(=O)/C=C/c3ccc(C)cc3)cc2)nn1 showed an inhibition of 3.45%. O=C(CCCCCNC(=O)c1ccccc1)N/N=C/c1ccccc1 was tested, and the inhibition was -0.13%. CCC/C=C(\CCC)C(NC(=O)Cc1ccccc1)c1ccc(C(=O)OC)cc1 (configuration not stated) was tested, and the inhibition was 20.7% (active). Cc1ccc(-n2nc3c(c2NC(=O)CCC2CCCCC2)CS(=O)C3)cc1 (configuration not stated) showed an inhibition of 6.05%. For O=C1CC(c2cccc(Cl)c2)CC(O)=C1C=Nc1ccccc1 (configuration not stated), the inhibition was 18.4% (active). With CC1CCCCN1CC(=O)NCc1ccc2c(c1)OCO2 (configuration not stated) the inhibition was 1.99%. Nc1nnc(SCC(=O)Nc2ccc3nc(SCC(=O)Nc4ccccc4)sc3c2)s1 showed an inhibition of 4.56%. In the case of COC(=O)C(NC(=O)c1ccc(OC)cc1)(Nc1ncc(S(=O)(=O)c2ccc([N+](=O)[O-])cc2)s1)C(F)(F)F (configuration not stated), the inhibition was 0.75%. Molecule O=C(Nc1nnc(SCc2ccc(Cl)cc2Cl)s1)C1COc2ccccc2O1 (configuration not stated) has an inhibition of -1.05%. O=C(CC(=O)Nc1ccc(Cl)c(Cl)c1)N/N=C/c1ccc(O)cc1 showed an inhibition of -3.17%. With CN(CC(=O)Nc1ccc(S(=O)(=O)N2CCCC2)cc1)Cc1ccc(Cl)c(Cl)c1 the inhibition was 1.24%. For COc1ccc2c(c1)C(C)=CC(C)(C)N2C(=O)Nc1ccccc1, the inhibition was 0.85%. With O=C(OC1CCOC1=O)c1cccc(S(=O)(=O)Nc2ccc(F)cc2)c1 (configuration not stated) the inhibition was 2.56%. With Cc1nc(Cl)c2oc3ccccc3c2n1 the inhibition was 4.04%. For N=c1c2c(-c3ccccc3)c(-c3ccccc3)n(Cc3ccccc3)c2ncn1CCCO, the inhibition was 72.4% (active). With COc1ccccc1C(=O)Nc1ccc(NC(=O)c2ccco2)c(C)c1 the inhibition was -1.27%. O=C(NCCOc1ccccc1)c1ccccc1 gave an inhibition of 0.21%. Work on CCCC(=O)C1CCN(Cc2ccccc2)CC1 yielded an inhibition of 0.89%. COc1ccc(CCn2nnnc2C(c2ccccc2)N2CCN(C)CC2)cc1OC (configuration not stated) was tested, and the inhibition was 5.97%. With Nc1nonc1-c1nc2ccccc2n1CCC(=O)O the inhibition was 3.2%. O=c1c2ccccc2nc2n1C1(CCCCC1)Cc1ccccc1-2 was tested, and the inhibition was 21.2% (active). In the case of COc1ccc(C(=O)Nc2c(Cl)cc(Cl)cc2C(=O)N2CCC(C)CC2)cc1, the inhibition was 3.91%. Cn1c(=N)n(CC(O)c2ccccc2)c2ccccc21 (configuration not stated) was tested, and the inhibition was 6.24%. COc1cccc2c(O)cc(=O)n(C)c12 was tested, and the inhibition was 1.18%. Molecule O=C(CSc1nc2ccccc2o1)N1c2ccccc2Sc2ccc(Cl)cc21 has an inhibition of 6.15%. For O=C(Nc1nnc(SCc2c(Cl)cccc2Cl)s1)C1CCCO1 (configuration not stated), the inhibition was 22.4% (active). COc1ccc(-c2noc(CSc3ccc(C)cc3)n2)cc1 gave an inhibition of 16.5%. Work on COc1ccc(-c2noc(-c3ccc(C)cc3)n2)cc1 yielded an inhibition of 2.85%. Work on CCOC(=O)C1=C(C)NC(=O)NC1c1ccccc1 (configuration not stated) yielded an inhibition of 0.94%. Molecule N/C(=N\OC(=O)CCc1ccccc1)c1ccc(Cl)cc1 has an inhibition of 4.22%. Cc1nn(CC(=O)Nc2ccc(N(C)C)cc2)c(C)c1[N+](=O)[O-] gave an inhibition of -0.15%. For COc1ccc(/C(N)=N/OC(=O)CCCc2ccccc2)cc1, the inhibition was 22.3% (active). CCN1CCC2(CC1)N=C(c1ccc(F)cc1)C(=S)N2C(=O)c1ccc(C)cc1 was tested, and the inhibition was 1.56%. For COc1ccc2c(c1)C(C)=CC(C)(C)N2C(=O)CNCc1ccc2c(c1)OCO2, the inhibition was 26.6% (active). In the case of Cc1ccccc1N1CCN(CCCOc2ccc3c(C)cc(=O)oc3c2)CC1, the inhibition was 22.1% (active). CCOC(=O)NCc1ccc2c(c1)OCO2 showed an inhibition of 4.28%. COc1ccc(/C(N)=N/OC(=O)Cc2ccccc2)cc1 was tested, and the inhibition was 4.03%. With CC(C)[C@@H]1NC(=O)c2cc([N+](=O)[O-])cc(I)c2NCCC[C@@H](C(=O)NC(CC(=O)O)C(N)=O)NC(=O)[C@H](CO)NC1=O (some centres not stated) the inhibition was 2.25%. CCc1cccc(NC(=O)CCC(=O)O)c1 was tested, and the inhibition was 1.58%. With Cc1ccc(Cn2c(NC(=O)c3ccco3)nc3ccccc32)cc1 the inhibition was 15.8%. Molecule CCCC/S(C)=N/S(=O)(=O)c1ccc(C)cc1 (configuration not stated) has an inhibition of 1.98%. With CCOc1ccc(S(=O)(=O)NCC2CCCO2)cc1 (configuration not stated) the inhibition was 2.22%. CCCCOc1ccc(C(=O)NCc2ccncc2)cc1 was tested, and the inhibition was -1.04%. Molecule COCCCNCCOCCOc1ccc(Cl)cc1Br has an inhibition of 3.88%. For CCOC(=O)C(C)Sc1nc2ccccc2c(=O)n1CC1CCCCC1 (configuration not stated), the inhibition was 18.5% (active). CCCCOc1ccc(C(=O)NN2CCN(C)CC2)cc1 was tested, and the inhibition was 0.95%. Molecule O=C(CNC(=O)C(c1ccccc1)c1ccccc1)N/N=C\c1ccc2c(c1)OCO2 has an inhibition of 9.72%. Cc1cccc(NC(=O)/C=C/c2ccc3c(c2)OCO3)n1 showed an inhibition of 3.73%. Cc1cc(C(=O)N/N=C/c2cc([N+](=O)[O-])cc(C)c2O)n[nH]1 gave an inhibition of 9.9%. Cc1cccc2cc(CN(Cc3ccc4c(c3)OCO4)Cc3nnnn3C3CCCC3)c(=O)[nH]c12 gave an inhibition of -0.14%. With COc1ccc(-c2nc3ccccc3n2CCC(C)C)cc1OC the inhibition was 19.5% (active). O=C(CN1C(=O)NC(Cc2ccccc2)(Cc2ccccc2)C1=O)NCC1CCCCC1 was tested, and the inhibition was 80.5% (active). Work on O=C(NC1CC1)c1cccc(Br)c1 yielded an inhibition of 1.02%. Cc1cc(Oc2ccc(Cl)cc2)nc(SCC(=O)c2ccccc2)n1 was tested, and the inhibition was 48.6% (active). COc1ccc(C2c3c(C)nn(-c4ccccc4)c3NC(=O)N2c2ccccc2)cc1 (configuration not stated) gave an inhibition of 0.06%. Cc1ccc(C(C(=O)NCc2ccco2)N(CC2CCCO2)C(=O)Cn2nnc3ccccc32)cc1 (configuration not stated) showed an inhibition of 5.64%. In the case of Cc1ccc(N(NC(=O)C(C)(C)O)C(=O)c2ccccc2)cc1C, the inhibition was 2.31%. O=S(=O)(O)c1nc2ccccc2n1Cc1ccc(Cl)cc1 showed an inhibition of 3%.
